Assay results reported in PubChem BioAssay (NCI).
This is part of a sample that, as a whole, favours compounds with a hit. Of some 83,000 tested, about 20% had one in any assay.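 In brief: 96-well plates, 48 h treatment, single concentration, percent growth endpoint.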 Values without a mark were called inactive. Activity calls are given as the source filed them. Rule for the calls: active = growth percent below 10; inactive = the rest.

Columns and labels:
Assay in all cases: NCI-60 one-dose screen, 48 h (100 = growth as untreated, 0 = no growth, -100 = all killed)
Conditions in all cases: 10 µM
[1] = test system: SK-MEL-2 melanoma
[2] = test system: EKVX NSCLC
[3] = test system: SN12C renal
[4] = test system: UO-31 renal
[5] = test system: TK-10 renal
[6] = test system: ACHN renal
[7] = test system: CAKI-1 renal
[8] = test system: A498 renal
[9] = test system: CCRF-CEM leukemia
[10] = test system: MOLT-4 leukemia
[11] = test system: SR leukemia
[12] = test system: OVCAR-8 ovarian
[13] = test system: OVCAR-5 ovarian
[14] = test system: OVCAR-4 ovarian
[15] = test system: SK-OV-3 ovarian
[16] = test system: IGROV1 ovarian
[17] = test system: OVCAR-3 ovarian
[18] = test system: HS 578T breast
[19] = test system: RPMI-8226 leukemia
[20] = test system: NCI/ADR-RES ovarian

COc1ccc(/C=C/C(=O)c2ccc(NC(=O)CN3C(=O)NC(C)(c4ccccc4)C3=O)cc2)cc1 (configuration not stated)
growth [1]: 93.4% | growth [2]: 91% | growth [3]: 95.3% | growth [4]: 56.8% | growth [5]: 109% | growth [6]: 84.5% | growth [7]: 79% | growth [8]: 119% | growth [9]: 78.3% | growth [10]: 49.7% | growth [11]: 61.6% | growth [12]: 93.3% | growth [13]: 102% | growth [14]: 78.3% | growth [15]: 106% | growth [16]: 90.3% | growth [17]: 78.2% | growth [18]: 81.3%

COc1ccc(-c2ccc(/C=N/NC(=O)c3[nH]c4ccc(Br)cc4c3-c3ccccc3)s2)cc1
growth [1]: 106% | growth [2]: 110% | growth [3]: 74.9% | growth [4]: 86.4% | growth [5]: 127% | growth [6]: 106% | growth [7]: 94.8% | growth [8]: 131% | growth [9]: 88% | growth [10]: 87.6% | growth [19]: 57.7% | growth [12]: 51.9% | growth [13]: 12.8% | growth [14]: 79.6% | growth [15]: 117% | growth [16]: 110% | growth [17]: 97.5% | growth [18]: 54% | growth [20]: 59.9%

CSc1nc(-c2cccc(C)c2)c2cc(-c3ccccc3)n(C)c2n1
growth [1]: 12.2% | growth [2]: 18.4% | growth [3]: 20% | growth [4]: 29.8% | growth [5]: 58.1% | growth [6]: 32.4% | growth [7]: 26.2% | growth [8]: 65.5% | growth [9]: 17.5% | growth [10]: 16.8% | growth [11]: 11.7% | growth [12]: 25.2% | growth [13]: 49.6% | growth [14]: 31.5% | growth [15]: 69% | growth [16]: 34.3% | growth [17]: -32.4% (active) | growth [18]: 9.16% (active) | growth [20]: -19.6% (active)

COC[C@@H](CC(C)C)N=C1NC(=O)/C(=C/c2ccc3ncoc3c2)N1
growth [1]: -75.8% (active) | growth [2]: 18% | growth [3]: 15.1% | growth [4]: -8.68% (active) | growth [5]: 36.5% | growth [6]: 7.63% (active) | growth [7]: 6.77% (active) | growth [8]: -9.51% (active) | growth [9]: 15.2% | growth [10]: 11.3% | growth [19]: 0.955% (active) | growth [12]: 12.4% | growth [13]: -11.6% (active) | growth [14]: 53.7% | growth [15]: -40.8% (active) | growth [16]: 7.9% (active) | growth [17]: -26.3% (active) | growth [18]: 25.9%

O=C1NC(=NC2CCCCCC2)N/C1=C\c1ccc2ncoc2c1
growth [1]: 22.9% | growth [2]: 38.8% | growth [3]: 21.1% | growth [4]: 4.42% (active) | growth [5]: 43.8% | growth [6]: 9.91% (active) | growth [7]: 10% | growth [8]: -9.1% (active) | growth [9]: 18% | growth [10]: 38.2% | growth [19]: 35.9% | growth [12]: 27.3% | growth [13]: 50.3% | growth [14]: 62% | growth [15]: 24.4% | growth [16]: 34.6% | growth [17]: -3.02% (active) | growth [18]: 42% | growth [20]: 41.1%

CN1CCCN(Cc2ccc(C(=O)Nc3cccc(Nc4ccc5cc(O)ccc5n4)c3)cc2C(F)(F)F)CC1
growth [1]: 111% | growth [2]: 71.1% | growth [3]: 86.8% | growth [4]: 91.7% | growth [5]: 134% | growth [6]: 86.4% | growth [7]: 74.7% | growth [8]: 139% | growth [9]: -9.62% (active) | growth [10]: -6.61% (active) | growth [19]: -20.5% (active) | growth [12]: 101% | growth [13]: 131% | growth [14]: 77.2% | growth [15]: 116% | growth [16]: 88.6% | growth [17]: 76.9% | growth [18]: 61.9%

Cc1ccc(/C=C/C(=O)c2ccc(NC(=O)CSc3nnc(-c4c[nH]c5ccccc45)n3-c3ccccc3)cc2)c(C)c1
growth [1]: 87.7% | growth [2]: 63.7% | growth [3]: 27.1% | growth [4]: 65.9% | growth [5]: 73.4% | growth [6]: 59.5% | growth [7]: 66.9% | growth [8]: 106% | growth [9]: 83.1% | growth [10]: 43.6% | growth [11]: 41.6% | growth [19]: 22.8% | growth [13]: 77.3% | growth [14]: 13.1% | growth [15]: 106% | growth [16]: 66.8% | growth [17]: 32% | growth [18]: 67.8% | growth [20]: 64.2%

CN1CCN(Cc2ccc(C(=O)Nc3cccc(Nc4ccc5c(O)cccc5n4)c3)cc2C(F)(F)F)CC1
growth [1]: -75.9% (active) | growth [2]: -45.6% (active) | growth [3]: 1.56% (active) | growth [4]: -20.2% (active) | growth [5]: -21% (active) | growth [6]: -23.4% (active) | growth [7]: -38.3% (active) | growth [8]: -33.2% (active) | growth [9]: 5.12% (active) | growth [10]: -2.84% (active) | growth [19]: -10.6% (active) | growth [12]: -19.5% (active) | growth [13]: -48.7% (active) | growth [14]: -13.1% (active) | growth [15]: -46.6% (active) | growth [16]: -54.6% (active) | growth [17]: -23% (active) | growth [18]: -37.5% (active)

CC1(c2ccccc2)NC(=O)N(CC(=O)Nc2ccc(C(=O)/C=C/c3ccc(Br)cc3)cc2)C1=O (configuration not stated)
growth [1]: 52.3% | growth [2]: 55% | growth [3]: 51.2% | growth [4]: 34.3% | growth [5]: 76.7% | growth [6]: 35% | growth [7]: 39.5% | growth [8]: 71.1% | growth [9]: 32% | growth [10]: 13.9% | growth [11]: 15.5% | growth [12]: 41.3% | growth [13]: 76% | growth [14]: 43.3% | growth [15]: 94.3% | growth [16]: 61.6% | growth [17]: 27.4% | growth [18]: 53.4% | growth [20]: 79.8%
